# Experimental data published in article PMC10668032, “Altered binding affinity of SIX1-Q177R correlates with enhanced WNT5A and WNT pathway effector expression in Wilms tumor”.
# In all, about 33,000 sequences were measured (“e-score”: median about -0.053, highest 2% from about 0.38 on). The sample as a whole holds a higher share of the highest values than the screen did.
# Biological target: T1, SIX1 homeodomain (reference allele) (human, UniProt Q15475 108-198)
# T1 sequence: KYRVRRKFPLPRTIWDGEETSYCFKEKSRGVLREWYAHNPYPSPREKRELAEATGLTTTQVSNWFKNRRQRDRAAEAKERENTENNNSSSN
# Test: universal protein binding microarray; Universal all-10-mer PBM (8x60K, AMADID 030236), 300 nM GST-tagged protein, Alexa Fluor 488 anti-GST; buffer, salt, pH and temperature not stated (as in Berger); high values mean tight binding
# Conditions: protein: ivt; tags: N-terminal GST; dsDNA, one strand shown
# Procedure, shortened: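 Binding was expressed as 8-mer E-scores calculated with the Universal PBM Analysis Suite. The GST-tagged homeodomains, made by in vitro transcription/translation, were applied in duplicate at 300 nM final concentration to universal 'all 10-mer' protein binding microarrays (8×60K format).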
row,Sequence,binding signal
1,CGATACGC,0.434 ± 0.00646 E-score
2,CTAATATC,0.339 ± 0.0352 E-score
3,ATACTTTC,0.16 ± 0.145 E-score
4,GAATCCCA,0.165 ± 0.0648 E-score
5,CCCCGATC,0.346 ± 0.0685 E-score
6,AGATGTAT,0.338 ± 0.00993 E-score
7,GGTTATAC,0.261 ± 0.0421 E-score
8,AGGGGTAG,0.214 ± 0.0325 E-score
9,CCGATACA,0.355 ± 0.0604 E-score
10,ATACGTAC,0.336 ± 0.0217 E-score
11,AAGGGTGT,0.32 ± 0.00631 E-score
12,CATATGAC,0.166 ± 0.0391 E-score
13,TAAGATCA,0.293 ± 0.0543 E-score
14,GATAAGGA,0.183 ± 0.0109 E-score
15,ATATGGGC,0.326 E-score
16,GGTATAAA,0.286 ± 0.0691 E-score
17,ATACTACC,0.23 ± 0.0327 E-score
18,CGGATCCA,0.406 ± 0.0429 E-score
19,ATCTCCTA,0.159 ± 0.082 E-score
20,CATCCCGA,0.175 ± 0.0394 E-score
21,GGGATCCC,0.415 ± 0.0591 E-score
22,ATCCCGGC,0.173 ± 0.0398 E-score
23,GATCTCGA,0.221 ± 0.00099 E-score
24,ACCCTATC,0.346 ± 0.0051 E-score
25,CGTCTCAG,0.161 ± 0.0511 E-score
26,CGGTGTAG,0.297 ± 0.025 E-score

row,Sequence,binding signal
1,CATATCTC,0.342 ± 0.0177 E-score
2,ACGGATCG,0.354 ± 0.0265 E-score
3,ACGATCAC,0.177 ± 0.0336 E-score
4,CTTATACC,0.275 ± 0.0521 E-score
5,CGTGATAC,0.4798 ± 0.000721 E-score
6,AATGAGAT,0.278 ± 0.0395 E-score
7,AGATGATA,0.432 ± 0.0425 E-score
8,GATTATCA,0.2193 ± 0.00188 E-score
9,ATACTGTG,0.226 ± 0.0353 E-score
10,CGTAGTGA,0.182 ± 0.0165 E-score
11,AAAAGGAT,0.163 ± 0.102 E-score
12,TATATGGA,0.207 ± 0.0193 E-score
13,ATCCGCGA,0.259 ± 0.011 E-score
14,CAGGACAC,0.187 ± 0.0771 E-score
15,ATACTGAA,0.173 ± 0.0413 E-score
16,AGCTATAC,0.235 ± 0.02 E-score
17,AGCCATCG,0.173 ± 0.0382 E-score
18,AACACCAC,0.255 ± 0.026 E-score
19,GAGTATAA,0.179 ± 0.136 E-score
20,GATCGGTA,0.3365 ± 0.000728 E-score
21,CATATCAC,0.446 ± 0.0382 E-score
22,GCTCATCC,0.219 ± 0.00236 E-score
23,AAGGATAT,0.365 ± 0.0541 E-score
24,AGGATCTG,0.244 ± 0.0478 E-score
25,CATCCGTA,0.168 ± 0.00426 E-score
26,GCGCGATA,0.379 ± 0.0395 E-score

row,Sequence,binding signal
1,AATACTAT,0.278 ± 0.0809 E-score
2,CAATCCAC,0.168 ± 0.0919 E-score
3,GGTATTAC,0.385 ± 0.0216 E-score
4,CTTGTATC,0.266 ± 0.0293 E-score
5,AATCCGCC,0.212 ± 0.00218 E-score
6,ATCCTGTC,0.228 ± 0.0128 E-score
7,CCTATCAC,0.387 ± 0.0097 E-score
8,ACACCGCG,0.283 ± 0.0738 E-score
9,ATATATCG,0.372 ± 0.0566 E-score
10,CCCCATCG,0.152 ± 0.0278 E-score
11,GCTGACAC,0.246 ± 0.0761 E-score
12,ATCAATAA,0.182 ± 0.0114 E-score
13,ATGCAATA,0.192 ± 0.0352 E-score
14,GTGTCAAA,0.311 ± 0.019 E-score
15,ATCATATC,0.425 ± 0.033 E-score
16,CAGGGCGA,0.216 ± 0.0603 E-score
17,ACACGGTA,0.188 ± 0.0434 E-score
18,ATCACGCA,0.203 ± 0.00725 E-score
19,ATGATCGA,0.173 ± 0.029 E-score
20,ATTTATCC,0.198 ± 0.0661 E-score
21,CCGCTATC,0.304 ± 0.0394 E-score
22,GAGAGATA,0.323 ± 0.0528 E-score
23,ACATATCC,0.381 ± 0.0241 E-score
24,GCCGATCC,0.352 ± 0.0357 E-score
25,AATACGAC,0.18 ± 0.0741 E-score
26,ATACTAAC,0.243 ± 0.00453 E-score

row,Sequence,binding signal
1,CCCATGGG,0.152 ± 0.0229 E-score
2,CAGTATCA,0.465 ± 0.0101 E-score
3,ATAAATAT,0.168 ± 0.1 E-score
4,GATCCACA,0.335 ± 0.0765 E-score
5,GATATGCC,0.427 ± 0.0454 E-score
6,AATACGGC,0.252 ± 0.0178 E-score
7,ATCCGATC,0.43 ± 0.0245 E-score
8,CATACCCC,0.258 ± 0.054 E-score
9,AACGATAT,0.408 ± 0.0444 E-score
10,CTGATACC,0.4842 ± 0.00158 E-score
11,AACGGATA,0.421 ± 0.0091 E-score
12,CGCGTATC,0.424 ± 0.00815 E-score
13,CAATACCA,0.375 ± 0.0246 E-score
14,TAGAGATA,0.268 ± 0.0459 E-score
15,AGATAGCT,0.178 ± 0.0771 E-score
16,ATCAGTGG,0.261 ± 0.0178 E-score
17,ATCAGATC,0.394 ± 0.0295 E-score
18,ATCCGAAA,0.246 ± 0.022 E-score
19,AGATCCCT,0.292 ± 0.00813 E-score
20,ATATGGCA,0.204 ± 0.0271 E-score
21,GAAGTATA,0.261 ± 0.108 E-score
22,ATTGAGAC,0.212 ± 0.0411 E-score
23,CTAGTGTA,0.189 ± 0.0116 E-score
24,CGATCCAG,0.212 ± 0.123 E-score
25,GATGGGTA,0.223 ± 0.0133 E-score
26,AGAATGAT,0.216 ± 0.0443 E-score

row,Sequence,binding signal
1,GGATCAAA,0.372 ± 0.0497 E-score
2,TATAACAA,0.2242 ± 0.00053 E-score
3,AACACCGA,0.228 ± 0.0289 E-score
4,AGATCAAC,0.264 ± 0.0411 E-score
5,ACCCCCCG,0.168 ± 0.0136 E-score
6,AAGGGATA,0.37 ± 0.0084 E-score
7,ATCATATG,0.281 ± 0.0284 E-score
8,ACTGGTAT,0.386 ± 0.034 E-score
9,GATCTTTA,0.164 ± 0.0165 E-score
10,CGTCGATC,0.157 ± 0.105 E-score
11,AAGGTGAT,0.1945 ± 0.00188 E-score
12,GATATGAC,0.357 ± 0.048 E-score
13,TATACATA,0.246 ± 0.0104 E-score
14,TACCAGTA,0.201 ± 0.0209 E-score
15,ACACCGTG,0.277 ± 0.0223 E-score
16,GTTCGATA,0.324 ± 0.0131 E-score
17,ATATACTA,0.256 ± 0.0638 E-score
18,ATCCAAGA,0.155 ± 0.0124 E-score
19,ATCATTAC,0.295 ± 0.0265 E-score
20,ATACCGAA,0.329 ± 0.0172 E-score
21,AGATACAA,0.168 ± 0.0186 E-score
22,ATATCGCC,0.441 ± 0.0115 E-score
23,GTGTCACA,0.375 ± 0.0203 E-score
24,CCAGGAGA,0.158 ± 0.0169 E-score
25,ATCATCCG,0.348 ± 0.0124 E-score
26,ATCCTCAC,0.234 ± 0.0503 E-score

row,Sequence,binding signal
1,CAAGGATA,0.342 ± 0.00822 E-score
2,CCACGATC,0.195 ± 0.0938 E-score
3,ATAATATC,0.358 ± 0.0729 E-score
4,ATCTCAAT,0.183 ± 0.0808 E-score
5,CGCCGATA,0.376 ± 0.0145 E-score
6,GGGCTCAC,0.268 ± 0.0467 E-score
7,AACGGTAT,0.234 ± 0.0543 E-score
8,GATGATAC,0.484 ± 0.00743 E-score
9,ATACACAA,0.232 ± 0.0214 E-score
10,CGGGTGTA,0.265 ± 0.0586 E-score
11,GATCCTGC,0.353 ± 0.0135 E-score
12,AATATGCG,0.171 ± 0.0476 E-score
13,ACCCCCTA,0.258 ± 0.0368 E-score
14,ATTCGATA,0.302 ± 0.0451 E-score
15,TATCCAAA,0.297 ± 0.0104 E-score
16,CATATCGG,0.401 ± 0.0215 E-score
17,ATGGGATA,0.36 ± 0.00494 E-score
18,ACGTATCG,0.413 ± 0.0215 E-score
19,CGATCCGA,0.396 ± 0.0357 E-score
20,CGAGATCG,0.207 ± 0.0304 E-score
21,AATGATCC,0.424 ± 0.011 E-score
22,TATCAACA,0.399 ± 0.0298 E-score
23,CGATCGCA,0.284 ± 0.0349 E-score
24,ATCCAGTC,0.179 ± 0.0594 E-score
25,AGTACACC,0.209 ± 0.0287 E-score
26,CACTAATA,0.215 ± 0.00278 E-score

row,Sequence,binding signal
1,ATATACAA,0.27 ± 0.0205 E-score
2,ATATAGCA,0.248 ± 0.0375 E-score
3,ACCTGATA,0.401 ± 0.0362 E-score
4,CATACCAG,0.171 ± 0.0153 E-score
5,CGAGATCA,0.287 ± 0.035 E-score
6,AAAATGAT,0.187 ± 0.101 E-score
7,AACGATCA,0.2067 ± 0.00118 E-score
8,GCGATCTA,0.218 ± 0.0326 E-score
9,ACACCAGC,0.211 ± 0.0357 E-score
10,CGATCGTA,0.212 ± 0.0626 E-score
11,AATATGTG,0.197 ± 0.0339 E-score
12,AGAGTGAT,0.268 ± 0.0506 E-score
13,AACGATCC,0.333 ± 0.0104 E-score
14,CGATAGTA,0.263 ± 0.0297 E-score
15,GATCAGAC,0.249 ± 0.0505 E-score
16,TAATACCA,0.37 ± 0.0315 E-score
17,AACCGATC,0.335 ± 0.00772 E-score
18,AGTTAATC,0.182 ± 0.0377 E-score
19,GAATGATA,0.412 ± 0.066 E-score
20,CCGAAACC,0.185 ± 0.0211 E-score
21,ATATCCCA,0.418 ± 0.0119 E-score
